The record followed here is PubChem BioAssay (NCI).

The panel holds about 83,000 compounds, 20% with a hit somewhere; the sample as a whole holds those more often.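 Negative percent growth values reflect cell death: -40 means 40% of the cells present at the start died, and -100 means all died.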 Values without a mark were called inactive. The source made the active and inactive calls. The calls were made as follows: active = growth percent below 10; inactive = the rest.

Common to all, as to experiment: NCI-60 one-dose screen, 48 h (100 = growth as untreated, 0 = no growth, -100 = all killed)
The test system of one assay is HCT-15 colon. Conditions: 10 µM unless noted.
The test system of a further assay is HT29 colon. Conditions: 10 µM unless noted.
The next assay deals with SNB-75 CNS. Conditions: 10 µM unless noted.
The test system of a further assay is SNB-19 CNS. The following applies: 10 µM unless noted.
Another assay deals with U251 CNS. Conditions: 10 µM unless noted.
The next assay relates to PC-3 prostate. The following applies: 10 µM unless noted.
Another assay relates to SK-MEL-5 melanoma. Conditions: 10 µM unless noted.
The next assay concerns UACC-62 melanoma. Conditions: 10 µM unless noted.
The next assay concerns LOX IMVI melanoma. Conditions: 10 µM unless noted.
A further assay deals with SK-MEL-28 melanoma. The following applies: 10 µM unless noted.
In a further assay the test system is SK-MEL-2 melanoma. Conditions: 10 µM unless noted.
In a further assay the test system is EKVX NSCLC. The following applies: 10 µM unless noted.
The subject of a further assay is SN12C renal. The following applies: 10 µM unless noted.
In the next assay the test system is UO-31 renal. Conditions: 10 µM unless noted.
For a further assay, the system named is TK-10 renal. The following applies: 10 µM unless noted.
Another assay deals with ACHN renal. Conditions: 10 µM unless noted.
The subject of another assay is CAKI-1 renal. Conditions: 10 µM.
The subject of the next assay is CCRF-CEM leukemia. Conditions: 10 µM unless noted.
The subject of a further assay is MOLT-4 leukemia. The following applies: 10 µM unless noted.
For a further assay, the system named is A498 renal. The following applies: 10 µM unless noted.

As for `C=C(C)[C@@H]1CC[C@]2(C(=O)NCCCN(CCC#N)CCC#N)CC[C@]3(C)[C@H](CC[C@@H]4[C@@]5(C)CCC(=O)C(C)(C)[C@@H]5CC[C@]43C)[C@@H]12`, the growth was 96.4% in the assay on HCT-15 colon; 106% with HT29 colon; 99.9% with SNB-75 CNS; 88.9% with SNB-19 CNS; 97.7% in the assay with U251 CNS; 93.1% in the assay with PC-3 prostate. The growth is 99.1% in the assay on SK-MEL-5 melanoma; 88.3% with UACC-62 melanoma; 99.3% in the assay on LOX IMVI melanoma; 104% in the assay on SK-MEL-28 melanoma; 102% with SK-MEL-2 melanoma; 104% with EKVX NSCLC. For the same compound, the growth with SN12C renal is 94.3%; with UO-31 renal, 95.1%; with TK-10 renal, 101%; in the assay on ACHN renal it was 99.9%; in the assay on CAKI-1 renal, 75%; in the assay on CCRF-CEM leukemia, 103%. Moreover, in the assay on MOLT-4 leukemia, the growth was 88.1%.
Take `COc1cccc(/C=C/C(=O)c2ccc(NC(=O)COc3cccc4cccnc34)cc2)c1`: the growth in the assay with HCT-15 colon was 94.8%; in the assay with HT29 colon, 98.2%; in the assay with SNB-75 CNS it was 97.4%; in the assay on SNB-19 CNS it was 95.9%; in the assay on U251 CNS it was 97.2%; in the assay with PC-3 prostate, 93.3%. Further, the growth with SK-MEL-5 melanoma was 94.9%; in the assay on UACC-62 melanoma, 94.5%; in the assay on LOX IMVI melanoma, 78%; in the assay with SK-MEL-28 melanoma, 104%; in the assay with SK-MEL-2 melanoma, 100%; in the assay with EKVX NSCLC, 93.2%. The growth with SN12C renal was 95.4%; in the assay with UO-31 renal it was 82.8%; in the assay on TK-10 renal, 109%; with ACHN renal, 101%; in the assay with CAKI-1 renal, 92.1%; in the assay on CCRF-CEM leukemia, 95.3%. Also, in the assay on MOLT-4 leukemia, the growth is 88.9%.
As for `O=C(c1cccc(F)c1)n1ccc2cc(NC(=S)Nc3cccnc3)ccc21`, the growth in the assay on HCT-15 colon is 89.6%; in the assay with HT29 colon it was 103%; in the assay on SNB-75 CNS, 90.6%; in the assay with SNB-19 CNS, 86.5%; in the assay with U251 CNS it was 95.1%; with PC-3 prostate, 96.5%. In addition, the growth with SK-MEL-5 melanoma is 99.6%; in the assay on UACC-62 melanoma it was 86.8%; with LOX IMVI melanoma it was 99%; in the assay with SK-MEL-28 melanoma, 106%; in the assay with SK-MEL-2 melanoma, 102%; in the assay on EKVX NSCLC, 105%. For the same compound, the growth in the assay with UO-31 renal is 83.3%; in the assay on TK-10 renal, 94.8%; with ACHN renal, 103%; in the assay on CAKI-1 renal, 97%; in the assay with CCRF-CEM leukemia it was 83.1%; in the assay on MOLT-4 leukemia it was 84.9%.
With `O=C1C[C@@H](c2ccccc2)Oc2c(Cc3ccccc3O)c(O)c(Cc3cc(Cc4cc(Cc5ccccc5O)ccc4O)ccc3O)c(O)c21`, the growth with HCT-15 colon is 104%; in the assay on HT29 colon, 128%; in the assay with SNB-75 CNS, 72.7%; with SNB-19 CNS, 99.7%; in the assay on U251 CNS it was 93.7%; with PC-3 prostate it was 89.1%. In addition, the growth is 98.6% in the assay on SK-MEL-5 melanoma; 72.7% with UACC-62 melanoma; 87.2% with LOX IMVI melanoma; 114% in the assay on SK-MEL-28 melanoma; 110% in the assay with SK-MEL-2 melanoma; 93.2% with EKVX NSCLC. Besides, the growth in the assay with SN12C renal was 100%; in the assay on UO-31 renal, 66.6%; with ACHN renal, 94.4%; in the assay with CAKI-1 renal, 75.5%; with A498 renal, 98.3%; with CCRF-CEM leukemia it was 91.5%. For the same compound, in the assay on MOLT-4 leukemia, the growth is 76.3%.
With `CN1C(=O)N(C)C2C1NN=c1s/c(=C\c3ccccn3)c(=O)n12` (centres undefined), the growth in the assay with HCT-15 colon is 79.4%; in the assay on HT29 colon, 102%; in the assay on SNB-75 CNS it was 93%; with SNB-19 CNS, 96.8%; in the assay on U251 CNS, 101%; with PC-3 prostate, 94.8%. Also, the growth is 102% with SK-MEL-5 melanoma; 90.6% with UACC-62 melanoma; 100% in the assay on LOX IMVI melanoma; 107% in the assay with SK-MEL-28 melanoma; 103% in the assay on SK-MEL-2 melanoma; 99.4% with EKVX NSCLC. In addition, the growth in the assay on UO-31 renal is 91.3%; in the assay on TK-10 renal, 104%; in the assay on ACHN renal, 104%; in the assay with CAKI-1 renal, 100%; in the assay with A498 renal, 105%; in the assay on CCRF-CEM leukemia it was 101%. The growth with MOLT-4 leukemia is 107%.
As for `O=C1CSC(=O)N1Cc1cc2ccccc2nc1Cl`, the growth in the assay on HCT-15 colon is 101%; with HT29 colon it was 107%; in the assay with SNB-75 CNS it was 84.7%; in the assay with SNB-19 CNS, 99.8%; in the assay on U251 CNS, 97.6%; in the assay on PC-3 prostate, 96.8%. Also, the growth in the assay with SK-MEL-5 melanoma is 99.7%; in the assay on UACC-62 melanoma it was 93.9%; in the assay on LOX IMVI melanoma, 97.4%; in the assay with SK-MEL-28 melanoma, 109%; with SK-MEL-2 melanoma, 94.7%; in the assay with EKVX NSCLC, 98.7%. Besides, the growth in the assay with SN12C renal was 97.4%; in the assay on UO-31 renal, 77.7%; in the assay on ACHN renal it was 104%; in the assay on CAKI-1 renal it was 86.1%; in the assay on A498 renal, 106%; in the assay with CCRF-CEM leukemia, 107%. In addition, the growth in the assay on MOLT-4 leukemia is 102%.
As to `COc1cc([C@H]2OC[C@H]3[C@@H]2CO[C@@H]3c2ccc(O)c(OC)c2)ccc1O`, the growth is 88.4% in the assay on HCT-15 colon; 92.8% in the assay on HT29 colon; 87.9% with SNB-75 CNS; 104% in the assay on SNB-19 CNS; 97% in the assay with U251 CNS; 82.6% in the assay on PC-3 prostate. For the same compound, the growth is 57.3% in the assay on SK-MEL-5 melanoma; 91% with UACC-62 melanoma; 9.99% (active) in the assay on LOX IMVI melanoma; 93.5% in the assay with SK-MEL-28 melanoma; 95.3% in the assay with SK-MEL-2 melanoma; 80.3% with EKVX NSCLC. Besides, the growth in the assay with SN12C renal is 74.6%; in the assay on UO-31 renal it was 83.1%; in the assay on ACHN renal, 93.5%; in the assay with A498 renal it was 112%; in the assay on CCRF-CEM leukemia it was 94.2%; in the assay on MOLT-4 leukemia, 109%.
As for `C#CCOc1ccc(C(Nc2ccc(OC)cc2)c2nnnn2C2CCCCC2)cc1` (centres undefined), the growth in the assay with HCT-15 colon is 97.1%; in the assay on HT29 colon, 101%; with SNB-75 CNS, 92.6%; with SNB-19 CNS, 93.3%; in the assay with U251 CNS, 89.9%; in the assay on PC-3 prostate, 93.8%. For the same compound, the growth is 100% in the assay with SK-MEL-5 melanoma; 73.4% with UACC-62 melanoma; 89.2% in the assay with LOX IMVI melanoma; 109% in the assay with SK-MEL-28 melanoma; 104% with SK-MEL-2 melanoma; 87.4% in the assay with EKVX NSCLC. For the same compound, the growth in the assay with SN12C renal is 96.5%; in the assay with UO-31 renal it was 80.4%; in the assay with TK-10 renal it was 112%; in the assay with ACHN renal, 97.3%; in the assay on CAKI-1 renal it was 76.5%; in the assay with MOLT-4 leukemia, 91.4%.
